Source: ChEMBL document CHEMBL1961873, “Compounds: GSK PKIS; Assays: Nanosyn kinase panel” (2012)

Columns and labels:
[1] = target: Sphingosine kinase 1 (Homo sapiens) (UniProt Q9NYA1); conditions: at 1 µM;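 note: mean SPHK1 inhibition value reported from the GSK PKIS kinase panel screen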
[2] = target: T1, Sphingosine kinase 2 (Homo sapiens) (UniProt Q9NRA0); conditions: at 0.1 µM
T1 sequence (whole entry): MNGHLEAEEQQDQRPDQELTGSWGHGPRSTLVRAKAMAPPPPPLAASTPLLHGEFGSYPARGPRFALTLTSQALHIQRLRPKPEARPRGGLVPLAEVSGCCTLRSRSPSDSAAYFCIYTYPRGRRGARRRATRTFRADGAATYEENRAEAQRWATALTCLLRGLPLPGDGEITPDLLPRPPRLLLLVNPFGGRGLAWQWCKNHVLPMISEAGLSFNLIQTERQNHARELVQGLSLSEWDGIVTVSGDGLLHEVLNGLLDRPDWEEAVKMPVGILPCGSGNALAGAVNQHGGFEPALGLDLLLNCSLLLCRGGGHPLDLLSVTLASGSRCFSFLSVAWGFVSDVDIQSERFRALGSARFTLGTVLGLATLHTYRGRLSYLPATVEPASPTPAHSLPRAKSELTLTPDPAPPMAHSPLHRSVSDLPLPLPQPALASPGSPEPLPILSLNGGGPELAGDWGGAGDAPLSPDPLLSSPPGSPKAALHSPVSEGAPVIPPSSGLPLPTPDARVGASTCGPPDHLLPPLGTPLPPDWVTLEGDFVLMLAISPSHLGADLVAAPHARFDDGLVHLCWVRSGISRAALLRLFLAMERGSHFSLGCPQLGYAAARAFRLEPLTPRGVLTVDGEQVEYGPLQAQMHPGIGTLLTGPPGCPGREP

[3] = target: T1, Sphingosine kinase 2 (Homo sapiens); conditions: at 1 µM
[4] = target: Casein kinase II subunit alpha (Homo sapiens) (UniProt P68400); conditions: at 0.1 µM
Sequence of Casein kinase II subunit alpha (Homo sapiens) (P68400 whole entry, looked up): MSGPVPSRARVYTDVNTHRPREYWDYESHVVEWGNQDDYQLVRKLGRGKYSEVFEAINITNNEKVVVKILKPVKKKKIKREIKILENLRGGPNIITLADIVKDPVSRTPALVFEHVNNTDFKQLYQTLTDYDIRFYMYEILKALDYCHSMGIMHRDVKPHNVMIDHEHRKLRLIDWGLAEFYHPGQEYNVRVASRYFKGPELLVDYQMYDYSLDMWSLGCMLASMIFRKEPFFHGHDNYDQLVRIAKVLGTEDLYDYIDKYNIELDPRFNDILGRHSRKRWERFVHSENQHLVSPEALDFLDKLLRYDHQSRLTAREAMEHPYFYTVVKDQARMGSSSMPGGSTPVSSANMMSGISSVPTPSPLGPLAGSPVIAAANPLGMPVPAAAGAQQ

[5] = target: Casein kinase II subunit alpha (Homo sapiens) (UniProt P68400); conditions: at 1 µM
[6] = target: T2, Inhibitor of nuclear factor kappa-B kinase subunit alpha (Homo sapiens) (UniProt O15111); conditions: at 0.1 µM
T2 sequence (whole entry): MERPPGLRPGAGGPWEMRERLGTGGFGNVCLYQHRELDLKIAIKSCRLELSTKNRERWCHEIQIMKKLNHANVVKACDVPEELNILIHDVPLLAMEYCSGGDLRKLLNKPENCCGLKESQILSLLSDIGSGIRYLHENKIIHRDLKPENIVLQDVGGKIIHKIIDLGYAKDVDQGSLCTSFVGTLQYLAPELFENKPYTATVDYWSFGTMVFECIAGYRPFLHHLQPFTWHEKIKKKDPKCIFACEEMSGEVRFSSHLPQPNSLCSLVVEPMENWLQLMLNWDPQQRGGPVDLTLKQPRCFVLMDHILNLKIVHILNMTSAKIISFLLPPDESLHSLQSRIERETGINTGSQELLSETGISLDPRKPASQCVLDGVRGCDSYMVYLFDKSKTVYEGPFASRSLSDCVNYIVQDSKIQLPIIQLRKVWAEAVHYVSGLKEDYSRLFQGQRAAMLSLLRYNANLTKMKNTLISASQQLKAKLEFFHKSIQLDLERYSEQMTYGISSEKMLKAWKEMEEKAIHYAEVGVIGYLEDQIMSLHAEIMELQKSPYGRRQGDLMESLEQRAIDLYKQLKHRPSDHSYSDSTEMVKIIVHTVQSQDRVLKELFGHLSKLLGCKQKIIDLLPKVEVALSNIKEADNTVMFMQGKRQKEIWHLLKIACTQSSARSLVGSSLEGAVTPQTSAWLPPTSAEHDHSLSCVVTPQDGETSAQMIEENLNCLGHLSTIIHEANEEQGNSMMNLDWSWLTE

[7] = target: T2, Inhibitor of nuclear factor kappa-B kinase subunit alpha (Homo sapiens); conditions: at 1 µM
[8] = target: T3, Inhibitor of nuclear factor kappa-B kinase subunit beta (Homo sapiens) (UniProt O14920); conditions: at 0.1 µM
T3 sequence (whole entry): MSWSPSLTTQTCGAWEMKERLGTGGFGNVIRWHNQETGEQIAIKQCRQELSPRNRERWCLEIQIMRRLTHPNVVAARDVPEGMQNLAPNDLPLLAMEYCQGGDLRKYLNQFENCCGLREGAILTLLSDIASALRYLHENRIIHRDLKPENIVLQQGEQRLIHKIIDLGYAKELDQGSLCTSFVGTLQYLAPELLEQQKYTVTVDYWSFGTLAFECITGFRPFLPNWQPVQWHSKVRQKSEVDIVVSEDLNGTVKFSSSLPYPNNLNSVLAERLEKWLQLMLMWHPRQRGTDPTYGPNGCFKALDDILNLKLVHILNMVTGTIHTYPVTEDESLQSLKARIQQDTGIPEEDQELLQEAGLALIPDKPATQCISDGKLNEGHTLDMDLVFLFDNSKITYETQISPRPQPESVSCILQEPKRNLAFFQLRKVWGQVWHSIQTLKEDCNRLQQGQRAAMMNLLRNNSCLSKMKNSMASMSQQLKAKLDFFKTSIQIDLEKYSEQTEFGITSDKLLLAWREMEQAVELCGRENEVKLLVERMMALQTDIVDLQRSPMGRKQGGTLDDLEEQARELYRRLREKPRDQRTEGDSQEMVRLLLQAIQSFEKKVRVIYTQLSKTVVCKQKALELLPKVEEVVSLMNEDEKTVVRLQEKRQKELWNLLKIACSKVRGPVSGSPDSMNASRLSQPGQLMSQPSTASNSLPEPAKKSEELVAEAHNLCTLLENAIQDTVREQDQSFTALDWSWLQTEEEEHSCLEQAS

[9] = target: T3, Inhibitor of nuclear factor kappa-B kinase subunit beta (Homo sapiens); conditions: at 1 µM
[10] = target: T4, Inhibitor of nuclear factor kappa-B kinase subunit epsilon (Homo sapiens) (UniProt Q14164); conditions: at 0.1 µM
T4 sequence (whole entry): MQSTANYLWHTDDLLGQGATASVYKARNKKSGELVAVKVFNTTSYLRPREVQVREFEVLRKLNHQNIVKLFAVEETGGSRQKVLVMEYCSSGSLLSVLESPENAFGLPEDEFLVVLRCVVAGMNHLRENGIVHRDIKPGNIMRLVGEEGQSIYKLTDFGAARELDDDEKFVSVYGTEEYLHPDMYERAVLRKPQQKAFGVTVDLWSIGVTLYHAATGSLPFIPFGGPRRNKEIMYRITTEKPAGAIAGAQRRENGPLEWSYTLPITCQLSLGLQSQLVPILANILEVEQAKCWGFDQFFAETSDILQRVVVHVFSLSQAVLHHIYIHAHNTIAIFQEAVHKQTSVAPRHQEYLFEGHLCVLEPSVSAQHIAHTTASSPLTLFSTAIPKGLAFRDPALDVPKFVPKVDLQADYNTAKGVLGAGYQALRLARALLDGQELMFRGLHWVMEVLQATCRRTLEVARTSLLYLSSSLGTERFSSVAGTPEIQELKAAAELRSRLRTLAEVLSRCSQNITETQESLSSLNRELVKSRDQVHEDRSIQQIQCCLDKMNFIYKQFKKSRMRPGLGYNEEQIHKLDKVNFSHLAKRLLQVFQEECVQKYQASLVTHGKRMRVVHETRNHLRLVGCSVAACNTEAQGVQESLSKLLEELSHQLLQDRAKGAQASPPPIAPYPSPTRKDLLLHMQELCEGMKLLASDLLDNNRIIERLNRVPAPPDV

[11] = target: T4, Inhibitor of nuclear factor kappa-B kinase subunit epsilon (Homo sapiens); conditions: at 1 µM
[12] = target: T5, Serine/threonine-protein kinase Nek1 (Homo sapiens) (UniProt Q96PY6); conditions: at 0.1 µM
T5 sequence (whole entry): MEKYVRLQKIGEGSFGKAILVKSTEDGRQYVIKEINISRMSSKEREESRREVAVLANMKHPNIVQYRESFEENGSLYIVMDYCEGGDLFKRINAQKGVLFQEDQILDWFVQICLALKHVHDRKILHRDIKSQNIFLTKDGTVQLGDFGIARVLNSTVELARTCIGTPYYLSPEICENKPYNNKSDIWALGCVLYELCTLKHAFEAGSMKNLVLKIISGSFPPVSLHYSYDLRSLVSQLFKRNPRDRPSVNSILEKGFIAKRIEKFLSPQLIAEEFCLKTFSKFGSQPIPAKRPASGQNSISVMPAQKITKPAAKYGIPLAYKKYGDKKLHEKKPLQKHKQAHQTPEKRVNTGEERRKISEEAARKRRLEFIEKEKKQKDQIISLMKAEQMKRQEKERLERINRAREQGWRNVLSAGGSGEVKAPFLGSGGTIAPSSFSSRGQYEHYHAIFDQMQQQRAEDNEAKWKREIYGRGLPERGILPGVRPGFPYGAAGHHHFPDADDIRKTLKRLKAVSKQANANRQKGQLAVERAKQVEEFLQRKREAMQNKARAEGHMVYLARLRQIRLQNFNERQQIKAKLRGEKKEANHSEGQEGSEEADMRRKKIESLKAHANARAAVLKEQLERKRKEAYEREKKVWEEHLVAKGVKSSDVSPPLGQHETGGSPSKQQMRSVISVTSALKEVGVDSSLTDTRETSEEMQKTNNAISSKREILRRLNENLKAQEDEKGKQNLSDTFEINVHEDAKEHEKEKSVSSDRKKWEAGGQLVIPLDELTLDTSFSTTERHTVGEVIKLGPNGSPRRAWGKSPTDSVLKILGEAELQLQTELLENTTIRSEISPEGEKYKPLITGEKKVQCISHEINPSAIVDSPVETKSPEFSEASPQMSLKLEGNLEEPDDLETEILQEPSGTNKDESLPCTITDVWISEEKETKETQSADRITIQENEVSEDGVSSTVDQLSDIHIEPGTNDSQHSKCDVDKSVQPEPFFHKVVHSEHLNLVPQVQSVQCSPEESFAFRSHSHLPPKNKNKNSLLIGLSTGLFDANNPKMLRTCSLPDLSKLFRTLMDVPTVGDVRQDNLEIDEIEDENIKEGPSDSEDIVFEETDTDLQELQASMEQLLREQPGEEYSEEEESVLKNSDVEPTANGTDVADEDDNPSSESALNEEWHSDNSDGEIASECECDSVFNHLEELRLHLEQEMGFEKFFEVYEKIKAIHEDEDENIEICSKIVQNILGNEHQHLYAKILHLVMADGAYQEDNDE

[13] = target: T5, Serine/threonine-protein kinase Nek1 (Homo sapiens); conditions: at 1 µM
[14] = target: T6, Serine/threonine-protein kinase Nek2 (Homo sapiens) (UniProt P51955); conditions: at 0.1 µM
T6 sequence (whole entry): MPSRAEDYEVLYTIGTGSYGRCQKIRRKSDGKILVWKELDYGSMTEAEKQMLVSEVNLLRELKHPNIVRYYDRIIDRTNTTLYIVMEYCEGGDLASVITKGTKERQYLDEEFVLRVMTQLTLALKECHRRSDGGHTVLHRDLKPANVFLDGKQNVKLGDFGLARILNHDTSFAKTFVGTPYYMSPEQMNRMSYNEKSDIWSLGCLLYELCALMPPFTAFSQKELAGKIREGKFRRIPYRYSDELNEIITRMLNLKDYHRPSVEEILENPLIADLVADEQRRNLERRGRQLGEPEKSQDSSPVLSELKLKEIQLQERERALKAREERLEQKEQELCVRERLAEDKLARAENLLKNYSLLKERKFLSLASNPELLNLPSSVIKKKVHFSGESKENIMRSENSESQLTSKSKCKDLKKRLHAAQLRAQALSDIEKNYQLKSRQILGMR

[15] = target: T6, Serine/threonine-protein kinase Nek2 (Homo sapiens); conditions: at 1 µM
[16] = target: Serine/threonine-protein kinase Nek6 (Homo sapiens) (UniProt Q9HC98); conditions: at 0.1 µM
Sequence of Serine/threonine-protein kinase Nek6 (Homo sapiens) (Q9HC98 whole entry): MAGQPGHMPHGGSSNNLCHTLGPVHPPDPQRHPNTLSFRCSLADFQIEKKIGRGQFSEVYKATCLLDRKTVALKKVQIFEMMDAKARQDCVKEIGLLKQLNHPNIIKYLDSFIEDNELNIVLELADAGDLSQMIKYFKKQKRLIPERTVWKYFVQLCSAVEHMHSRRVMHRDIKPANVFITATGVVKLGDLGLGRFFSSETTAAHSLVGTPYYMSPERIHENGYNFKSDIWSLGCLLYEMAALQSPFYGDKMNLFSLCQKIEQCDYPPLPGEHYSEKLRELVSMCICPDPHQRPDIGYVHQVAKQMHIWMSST

[17] = target: Serine/threonine-protein kinase Nek6 (Homo sapiens) (UniProt Q9HC98); conditions: at 1 µM
[18] = target: Serine/threonine-protein kinase Nek7 (Homo sapiens) (UniProt Q8TDX7); conditions: at 0.1 µM
Sequence of Serine/threonine-protein kinase Nek7 (Homo sapiens) (Q8TDX7 whole entry, looked up): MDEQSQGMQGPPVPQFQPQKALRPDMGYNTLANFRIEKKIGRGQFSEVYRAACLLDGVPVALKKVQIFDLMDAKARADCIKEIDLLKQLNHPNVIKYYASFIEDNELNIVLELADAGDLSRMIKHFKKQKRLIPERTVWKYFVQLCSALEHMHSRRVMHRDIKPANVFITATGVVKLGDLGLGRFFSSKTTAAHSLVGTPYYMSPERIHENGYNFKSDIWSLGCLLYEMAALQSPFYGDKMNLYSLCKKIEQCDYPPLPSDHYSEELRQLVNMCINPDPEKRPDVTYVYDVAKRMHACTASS

[19] = target: Serine/threonine-protein kinase Nek7 (Homo sapiens) (UniProt Q8TDX7); conditions: at 1 µM
[20] = target: T7, Serine/threonine-protein kinase Nek9 (Homo sapiens) (UniProt Q8TD19); conditions: at 0.1 µM;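 note: reported value is the mean percent inhibition of NEK9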
T7 sequence (whole entry): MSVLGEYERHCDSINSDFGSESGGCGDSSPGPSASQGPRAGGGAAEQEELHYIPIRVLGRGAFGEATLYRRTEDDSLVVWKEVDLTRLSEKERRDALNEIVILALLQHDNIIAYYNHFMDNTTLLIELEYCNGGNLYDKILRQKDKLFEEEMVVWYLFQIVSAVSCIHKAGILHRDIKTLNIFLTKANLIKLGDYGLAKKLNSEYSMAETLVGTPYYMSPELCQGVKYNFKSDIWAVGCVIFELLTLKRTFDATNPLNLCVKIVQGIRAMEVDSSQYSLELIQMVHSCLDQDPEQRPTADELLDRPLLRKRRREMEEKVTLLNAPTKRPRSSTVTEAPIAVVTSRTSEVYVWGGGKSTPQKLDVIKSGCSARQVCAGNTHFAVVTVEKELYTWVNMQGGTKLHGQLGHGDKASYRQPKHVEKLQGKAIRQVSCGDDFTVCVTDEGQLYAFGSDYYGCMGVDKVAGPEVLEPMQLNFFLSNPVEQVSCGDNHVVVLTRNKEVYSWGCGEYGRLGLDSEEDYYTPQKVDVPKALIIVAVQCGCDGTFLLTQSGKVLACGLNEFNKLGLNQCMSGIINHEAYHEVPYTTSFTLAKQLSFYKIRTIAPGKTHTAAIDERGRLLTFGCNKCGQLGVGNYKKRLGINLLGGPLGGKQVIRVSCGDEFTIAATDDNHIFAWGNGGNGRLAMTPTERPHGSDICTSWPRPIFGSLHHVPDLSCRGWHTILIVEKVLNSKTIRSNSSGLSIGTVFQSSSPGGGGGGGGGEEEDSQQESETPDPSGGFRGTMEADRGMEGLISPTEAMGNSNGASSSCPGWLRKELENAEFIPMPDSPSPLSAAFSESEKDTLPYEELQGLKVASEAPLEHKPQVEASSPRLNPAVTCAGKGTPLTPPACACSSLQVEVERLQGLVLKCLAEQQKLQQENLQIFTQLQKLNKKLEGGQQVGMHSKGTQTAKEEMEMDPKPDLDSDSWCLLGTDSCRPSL

Sequence of Sphingosine kinase 1 (Homo sapiens) (Q9NYA1 whole entry): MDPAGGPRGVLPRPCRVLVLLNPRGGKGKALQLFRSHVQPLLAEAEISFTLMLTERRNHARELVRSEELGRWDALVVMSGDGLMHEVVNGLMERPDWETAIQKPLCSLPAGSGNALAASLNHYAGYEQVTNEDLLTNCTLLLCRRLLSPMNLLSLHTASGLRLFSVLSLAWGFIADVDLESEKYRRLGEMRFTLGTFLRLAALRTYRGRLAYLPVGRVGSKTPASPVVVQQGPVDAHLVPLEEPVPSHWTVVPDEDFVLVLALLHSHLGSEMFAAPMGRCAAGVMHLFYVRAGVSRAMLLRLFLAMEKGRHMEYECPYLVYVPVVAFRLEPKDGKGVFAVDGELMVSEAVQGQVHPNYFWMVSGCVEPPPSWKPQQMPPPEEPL

c1cnn2ncc(-c3ccnc(Nc4ccc5c(c4)OCCO5)n3)c2c1
inhibition [1]: -1.74%
inhibition [2]: 2.07%
inhibition [3]: 0.2%
inhibition [4]: 13.2%
inhibition [5]: 47.5%
inhibition [6]: 14.7%
inhibition [7]: 60.5%
inhibition [8]: 8.92%
inhibition [9]: 30%
inhibition [10]: 6.75%
inhibition [11]: 20.5%
inhibition [12]: 4.85%
inhibition [13]: 20.4%
inhibition [14]: 4.88%
inhibition [15]: 15.4%
inhibition [16]: 3.89%
inhibition [17]: 4.5%
inhibition [18]: 3.53%
inhibition [19]: 6.49%
inhibition [20]: 16.2%
